Experimental data published in PubChem BioAssay (NCI).
The panel holds about 79,000 compounds, 15% with a hit somewhere; the sample as a whole holds those more often. A number with no mark means an inactive call. The source made the active and inactive calls. Rule as the data show it: active = growth inhibition above about 70%; inactive = the rest.

assay: NCI Yeast Anticancer Drug Screen. Data for the bub3 strain (AID 167); conditions: S. cerevisiae bub3 mutant strain, at 50.0 µM (retest, dose inferred, filed as 5.0), hits give high values
In short: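 Yeast carrying a defined mutation is treated with each compound, and growth is compared with that of vehicle-exposed cells to give inhibition.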

SMILES	growth inhibition
S=C(Nc1cc(Cl)cc(Cl)c1)SCc1ccccc1	68%
CCCOc1cc(C(=O)OCCN(CC)CC)cc(OCCC)c1OCCC	12%
C=C1C(=O)[C@@]23CC[C@H]4[C@@](C)(CCC[C@@]4(C)C(=O)OC)[C@@H]2CC[C@]1(O)C3	99% (active)
CCCSc1ncnc2nc(C)[nH]c12	-6%
O=C1C=CC(=O)N1CCCCCCN1C(=O)C=CC1=O	97% (active)
CCOC(=O)c1[nH]c2c([N+](=O)[O-])cccc2c1[N+](=O)[O-]	7%
CSC(=S)/C(=C/Nc1ncccn1)c1ccccc1	94% (active)
N#CNc1nc(N)c(-c2ccc(Cl)cc2)c(C(=O)Nc2ccc(Cl)c(Cl)c2)n1	1%
COc1ccc2c(c1)c(=O)c1c(NCCN(C)C)ccc3nnn2c31	43%
CCC[CH2][Sn]([S][Sn]([CH2]CCC)([c]1ccccc1)[c]1ccccc1)([c]1ccccc1)[c]1ccccc1	87% (active)
CCC1=CCC2C(=O)c3cc4ccccc4cc3C(=O)C2C1 (configuration not stated)	61%
Cc1ccccc1NC(=O)C1C(=O)N(c2ccccc2C)C(=O)/C1=N/O (configuration not stated)	1%
CCCCc1[nH]ccc2c(C)c3nc4ccccc4c3cc12	94% (active)
O=C(O)C(Br)C(Br)C(=O)Nc1ccc(Cl)c(Cl)c1 (configuration not stated)	100% (active)
Cc1cc(C)c2c(c1)sc1nncn12	97% (active)
CC(=O)C(C=O)C(C)=O.CC(=O)CC(C)=O.CC(=O)CC(C)=O.[Ru]	33%
COc1ccc(NC(=O)CCC(=O)C(C)C(=O)c2ccccc2)cc1 (configuration not stated)	21%
